HCMV antiviral: human cytomegalovirus inhibition. activity change, negative = inhibition, % at 57.5 µM. HFF cells, HCMV-luciferase reporter, 72 h; stronger effect = lower value. 410,000 tested, 4.5% active; in the data active = activity change below about -60%; inconclusive = no clear call, values can overlap the other calls; inactive = above about -39%
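Cell-based, HFFs, 1000 cells/well, 16 h 37C; cpds in DMSO + HCMV-luc, MOI 1 PFU/cell; 72 h 37C; OneGlo luminescence after 5 min RT; norm. to buffer vs Salinomycin 10uM.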
AmpC inh no detg: blocks E. coli AmpC beta-lactamase in detergent-free assay; Potency, µM (top dose mostly 57.1 µM), hits mostly inhibitors; AmpC nitrocefin hydrolysis, absorbance 480 nm, 0.0001% Triton; AID 485341; P00811; 330,000 tested, 0.52% active; also: nearly all actives have a fitted effect of over 20% in size
Target sequence (P00811 whole entry, looked up): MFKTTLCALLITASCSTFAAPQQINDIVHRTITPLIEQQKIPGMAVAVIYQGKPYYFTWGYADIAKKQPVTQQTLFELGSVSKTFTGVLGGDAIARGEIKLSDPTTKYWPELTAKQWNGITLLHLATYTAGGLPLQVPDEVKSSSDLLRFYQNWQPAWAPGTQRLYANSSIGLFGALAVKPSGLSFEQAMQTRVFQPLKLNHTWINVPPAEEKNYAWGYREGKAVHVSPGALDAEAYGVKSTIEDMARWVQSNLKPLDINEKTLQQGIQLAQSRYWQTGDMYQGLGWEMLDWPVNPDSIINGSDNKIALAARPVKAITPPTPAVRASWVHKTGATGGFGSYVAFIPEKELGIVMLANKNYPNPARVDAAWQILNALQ
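20 mM phosphate pH 7.0 + 0.01% (detergent screen) or 0.0001% Triton X-100; 5.3 nM AmpC reagent; cpd preinc 15 min RT; nitrocefin (800 uM stock) to start; A480 q20 s × 4 min; Activity was normalised to no-enzyme and no-compound control wells.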
AmpC inh detg: blocks E. coli AmpC beta-lactamase in detergent assay | P00811 | AmpC hydrolysis of nitrocefin, absorbance 480 nm, 0.01% Triton | Potency, µM (top dose mostly 114 µM), most hits filed as inhibitors | 370,000 tested, 0.041% active; also: nearly all actives have a fitted effect of over 25% in size
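20 mM phosphate pH 7.0 + 0.01% (detergent screen) or 0.0001% Triton X-100; 5.3 nM AmpC reagent; cpd preinc 15 min RT; nitrocefin (800 uM stock) to start; A480 q20 s × 4 min; Activity was normalised to no-enzyme and no-compound control wells.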
FMDV inh: foot and mouth disease virus antiviral activity; 410,000 tested, 1.2% active; Potency, µM (series often up to 57.9 µM), hits mostly inhibitors; FMDV antiviral cell-based qHTS; calls by dose curve; tested in HEK293T cells; also: read-out not given here; nearly all actives have a fitted effect of over 45% in size
HCV inhibitor: HCV inhibition; Huh7.5.1 HCVcc-Cre infection, luciferase reporter, 44 h; Potency, µM (titrated, usually from 41.8 µM), most hits filed as inhibitors; 340,000 tested, 3.4% active
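Cells (1,000/well) were plated 4 h before compound, then infected with HCVcc-Cre virus (~0.5 moi). After 44 h further culture, infection was read as luciferase luminescence following a 15 min substrate incubation at room temperature.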
HCV inh confirm: confirmation of hepatitis C virus inhibitors | 640 tested, 78% active | HCVcc-Cre infectious virus cell assay, luciferase, inhibition | shares compounds with HCV inhibitor | Potency, µM (top dose mostly 41.8 µM), usual class: inhibitors; also: nearly all actives have a fitted effect of over 80% in size
HCV cytotox: counter-screen for HCV inhibitors: host cell cytotoxicity; shares compounds with HCV inhibitor; HCV host cell line cytotoxicity counterscreen; Potency, µM (series often up to 41.8 µM), most hits filed as inhibitors; 640 tested, 22% active; AID 720576;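 also: 44 h compound exposure; nearly all actives have a fitted effect of over 55% in size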
A number is an active result; - = inactive; ? = inconclusive; . = no result given. Compounds with a hit are over-represented: about 7.3% of the library has one in this group of screens. Unless noted, calls follow the shape of the dose curve; as a rule, active = well fitted curve in the direction sought with a large enough effect; inconclusive = small, poorly fitted or top-dose-only effect, or another doubt; inactive = no such curve, though single readings can be large; an effect the other way counts as inactive or inconclusive.

SMILES	HCMV antiviral	AmpC inh no detg	AmpC inh detg	FMDV inh	HCV inhibitor	HCV inh confirm	HCV cytotox
CCOC(=O)C1=NNC(C(=O)OCC)C1C(=O)OCC (stereo not given)	-	.	.	-	-	.	.
COc1ccc(-c2ccc3oc(-c4ccc(OC)cc4)c(C#CCCO)c3c2)cc1	-	.	.	-	1.1µM	2.2µM	-
COc1cc2c(cc1NC(=O)C(Cl)Cl)-c1ccc(NC(=O)C(Cl)Cl)cc1C2	-68	.	.	-	?	18µM	?
CCCC(=O)OC[C@H]1CN(C2CCCC2)S(=O)(=O)c2c(F)cccc2O1	-	.	.	.	.	.	.
N#Cc1ccc(NC(=O)Cn2cnc([N+](=O)[O-])c2)cc1	-	-	?	-	-	.	.
COc1ccc(Cn2cnc3c(NS(C)(=O)=O)c(C)c(C)cc32)cc1	-	-	-	?	3.2µM	0.011µM	-
CC(C)CN(C(=O)COC(=O)CCc1c[nH]c2ccccc12)c1c(N)n(Cc2ccccc2)c(=O)[nH]c1=O	-	-	-	-	?	.	.
Oc1ccccc1-c1nc(NCc2cccnc2)c2ccccc2n1	-	-	-	-	5.6µM	13µM	-
CCCCN(C(C)=O)c1ccc2c(c1)C1CC2CCN1C(=O)OCc1ccccc1 (stereo not given)	?	.	.	40µM	3.5µM	4µM	7.9µM
CCOc1ccc(CCNC(=O)COC(=O)c2ccc(C)c([N+](=O)[O-])c2)cc1OCC	-	-	-	-	-	.	.
COc1cccc(NC(=O)c2oc3ccccc3c2NC(=O)C2CC2)c1	-	-	-	-	?	?	-
N#CC1=C(N)OC2=C(CC/C2=C\c2ccccc2Cl)C1c1ccccc1Cl (stereo not given)	?	-	-	-	?	.	.
CCC[n+]1c(C)sc2c3c(ccc21)CCCC3	.	-	-	?	7.1µM	25µM	-
Cc1ccccc1C(=O)NC(=S)Nc1ncccn1	-	-	-	-	-	.	.
CNc1nc(N/N=C/c2cc3c(cc2[N+](=O)[O-])OCO3)nc(Nc2ccccc2)n1	-99	-	-	?	1µM	14µM	31µM
COc1cccc(NC(=O)Nc2ccc(Cc3ccncc3)cc2)c1	?	-	-	-	?	?	-
CCN1CCN(c2ccc(NC(=O)c3cccc(OCc4ccccc4)c3)cc2)CC1	-	-	-	-	4.5µM	8.9µM	-
O=[N+]([O-])c1cc(-c2csc(NC(CO)c3nc4ccccc4n3CCOCCO)n2)ccc1Cl (stereo not given)	-	.	.	-	?	.	.
Nc1ccccc1Nc1c(F)c(F)nc(F)c1Cl	-	-	-	-	-	.	.
CN(C)S(=O)(=O)N1CCC(Oc2cccc(C(=O)NC3CCCCCC3)c2)CC1	-90	-	-	?	2.8µM	4.4µM	7.9µM
Cc1noc(C)c1COC(=O)c1cccc(S(=O)(=O)N2CCOCC2)c1	-	-	-	-	?	.	.
CCc1cccc(CC)c1-n1nnc2c(sc3nc(C)cc(C)c32)c1=O	-	.	-	?	.	.	.
Cc1cn2c(nc1=O)OC1C(O)C(COC(=O)c3ccccc3)OC12 (stereo not given)	-	-	-	.	-	.	.
COc1cc2c(cc1OC)C(C)N(C(=O)[C@@H](NC(=O)c1ccccc1)C(C)C)CC2 (stereo not given in full)	?	-	-	-	1.4µM	?	-
O=C(c1cc2c(c(-c3cccc(-c4ccncc4)c3)n1)[C@@H](CCO)N(C(=O)c1ccc3c(c1)OCO3)C2)N1CCOCC1	-	.	.	-	.	.	.
SMILES	HCMV antiviral	AmpC inh no detg	AmpC inh detg	FMDV inh	HCV inhibitor	HCV inh confirm	HCV cytotox
COc1ccc(-c2nc(CN3CCN(c4ncnc5ccccc45)CC3)c(C)o2)c(OC)c1	-82	-	-	20µM	5µM	5µM	7.9µM
CCc1ccc(NC(=O)COc2ccc(Br)cn2)cc1	-	-	-	-	-	.	.
S=C(c1ccc(-c2ccc(Cl)c(Cl)c2)o1)N1CCOCC1	.	-	-	.	?	14µM	-
Cc1cccc(NC(=O)C2CCN(S(=O)(=O)c3ccc4c(c3)CCCN4C(=O)C3CCC3)CC2)c1	-	.	-	-	.	.	.
Cc1onc(-c2ccccc2Cl)c1C(=O)Nc1ccccc1C(=O)NC(C)C	?	-	-	.	4.5µM	22µM	?
Cc1ccccc1CN1c2ccccc2S(=O)(=O)c2ccccc21	-	.	-	-	.	.	.
C[C@H]1[C@@H](NS(=O)(=O)c2ccc([N+](=O)[O-])cc2[N+](=O)[O-])CC[C@@]23CCCN2C(=O)CCC[C@@H]13	-	.	.	.	.	.	.
